Screen size: about 340,000 compounds; about 2,500 (0.74%) were called active. This excerpt belongs to a sample that is enriched for actives. Values without a mark were called inactive.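 Rule for the calls: active = inhibition above about 55% (limit read from the data); inactive = the rest.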

Usually inhibition stands for the relative decrease from the control value, in per cent.

The nature of the assay: blockers of Gli reporter signaling – luciferase luminescence, Sufu-KO-LIGHT cells, uHTS, primary screen (AID 588413).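 Note: 0% = DMSO-treated cells and 100% = wells with medium but no cells.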 The note with it: Sufu-KO-LIGHT fibroblasts, at 5 µM, active compounds read high.
For `Cn1nccc1C(=O)NC1CCCc2c1cnn2-c1ccccc1F` (configuration not stated), the inhibition was 77.6% (active).
In the case of `O=C(CSCc1ccccc1)N1CCc2ccccc21` it was -87.8%.
Turning to `CC1=Nn2c(nnc2-c2ccccc2)SC1`, the inhibition was 5.28%.
On to `COc1ccc(C(=O)COC(=O)Cn2cnc3c2c(=O)n(C)c(=O)n3C)c(OC)c1`, for which the inhibition was 3.81%.
In the case of `c1ccc(C(=NNc2nc3ccccc3s2)c2ccccn2)cc1` it was 82.5% (active); in that of `CC1=NNC(=O)C1CCC(=O)N/N=C(\C)c1ccc(Cl)cc1` (configuration not stated), 3.52%; in that of `Cc1cc(S(=O)(=O)N2CCOCC2)ccc1OCC(=O)Nc1cccc(C(F)(F)F)c1`, -8.26%.
As for `O=C1[C@@H](c2ccccc2)[C@@H](c2ccccc2)N1c1cccnc1`, the inhibition is 7.59%.
In the case of `CCOC(=O)C1=C(C)c2ccccc2OC1(C)C(=O)OCC` (configuration not stated) it was -1.26%; in that of `Cc1ccc(S(=O)(=O)N(C)C)cc1NC(=O)c1ccc(-n2cncn2)c([N+](=O)[O-])c1`, 5.99%.
`CCCCC(=O)N1CC2(C)CN(C(=O)CCCC)CC(C)(C1)C2=O`: the inhibition was -15.8%.
Consider `CCCCNCCS(=O)(=O)NCc1ccccc1`, for which the inhibition was -0.46%.
The same measure for `Cn1c(=O)c2c(nc(NCCNC(=O)c3ccco3)n2Cc2ccccc2F)n(C)c1=O`: -26.1%; for `COc1cc2c(cc1OC)CN(CC(=O)Nc1ccc(F)cc1)CC2`: 9.09%; for `CC(=O)N1c2ccc(S(=O)(=O)N3CCCC(C(=O)Nc4cccc(Cl)c4)C3)cc2CC1C` (configuration not stated): -0.91%.
The same measure for `CCN(CC)CCCC(C)n1c2nc(=O)[nH]c(=O)c-2nc2cc(Cl)ccc21` (configuration not stated): 83.6% (active); for `COc1ccc(C)cc1NC(=S)N1CCOCC1`: 1.61%; for `Cc1ccc(S(=O)(=O)N(C)C)cc1NC(=O)C1Cc2ccccc2CN1C(=O)c1ccco1` (configuration not stated): -7.42%.
In the case of `O=C(O)CCCn1cc(NC(=O)COc2cccc(Cl)c2)cn1` it was 62.4% (active); in that of `CS(=O)(=O)N1CCCC(C(=O)Nc2ccccc2C(F)(F)F)C1` (configuration not stated), -2.21%.
As to `c1ccc(Cc2cc[n+](Cc3ccccc3)cc2)cc1`, the inhibition is 20.7%.
Take `Oc1ccc2ccccc2c1N=Nc1nccs1`: the inhibition is 75.4% (active).
Consider `CCN(CC)S(=O)(=O)c1ccc(OC(C)C)c(N)c1`, for which the inhibition was -7.56%.
For `CC(C)(C)OC(=O)N(Cc1ccccc1)Cc1ccc(OCc2cccc(NC(=O)c3ccccc3)c2)cc1`, the inhibition was 1.99%.
In the case of `COc1ccc(CC(=O)NCC(=O)N/N=C/c2cc(Br)ccc2OC)cc1` it was -1.49%; in that of `N#Cc1ccc(CN2CCN(CC(=O)Nc3ccccc3C(=O)NC3CC3)CC2)cc1`, -0.74%.
On to `O=C(OCC(=O)N1CCc2ccccc21)C1CCCN1S(=O)(=O)c1ccc(Cl)cc1` (configuration not stated), for which the inhibition was -11.8%.
In the case of `COc1ccc(CCNc2ncnc3c2nnn3Cc2ccccc2)cc1`, the inhibition was 4.12%.
The same measure for `CN(/N=C/c1ccccc1)C(=S)c1ccccc1`: 2.13%; for `CN(C)C(=O)COC(=O)c1cccc(S(=O)(=O)N2CC3(C)CC2CC(C)(C)C3)c1` (configuration not stated): 0.32%; for `CN1C(CC(=O)Nc2ccc(Br)cc2)c2ccccc2CC1(C)C` (configuration not stated): 75.8% (active).
In the case of `Cc1nnc(N/N=C/c2ccccn2)[nH]c1=O` it was 62.7% (active); in that of `Brc1ccc2nc(N3CCCC3)sc2c1`, -88.5%.
As for `CCN(CCO)C(=S)Nc1cc(C(=O)OC)ccc1C(=O)OC`, the inhibition is 96.9% (active).
The same measure for `CC(=O)N1CCCc2cc(S(=O)(=O)N3CCCC(C(=O)NCc4ccc(Cl)cc4)C3)ccc21` (configuration not stated): 27%.
In the case of `Cc1ccc(-n2ncc3c(=O)n(-c4ccc(C)c(C)c4)c(-c4ccco4)nc32)cc1` it was 4.8%; in that of `Cn1c(=O)c2c(nc(NCCc3ccccc3)n2Cc2ccccc2)n(C)c1=O`, 62.7% (active).
In the case of `CC(=O)NCc1ccc(S(=O)(=O)NC2CCN(Cc3ccccc3)CC2)cc1` it was -8.88%.
In the case of `Cc1ccc(S(=O)(=O)NCCC(c2ccccc2)c2ccccc2)cc1C(=O)O`, the inhibition was -19.2%.
Regarding `CCOC(=O)N(Cc1ccccc1)C1CC1`, the inhibition was 0.91%.
In the case of `COc1cc(Cl)c(C)cc1NC(=O)CN1CCCCCC1` it was 40.6%; in that of `CCc1ccc(C(=O)C(C)OC(=O)CN2C(=O)NC3(CCCC3)C2=O)cc1` (configuration not stated), -24.9%.
The same measure for `O=C(/C=C/c1ccc([N+](=O)[O-])o1)NNC(=O)c1ccc(F)cc1`: 67.6% (active); for `CC(=O)Nc1cccc(OCC(=O)/C=C2\N(C)c3ccccc3C2(C)C)c1`: 56.5% (active); for `CC(=O)c1cc(-c2ccccc2)n(CCC(=O)NC2CCCCCC2)c1C`: 1.89%.
In the case of `COc1ccc(Cc2nnc(SC)[nH]c2=O)cc1` it was -8.83%; in that of `Cn1c(=O)n(C)c2cc(NS(=O)(=O)c3ccc(F)cc3)ccc21`, 0.54%; in that of `COc1ccc(OC)c(Cc2cnc3nc(N)nc(N)c3c2C)c1`, 63.1% (active).
For the compound `Oc1c(CN2CCN(c3ccc(F)cc3)CC2)cc(Cl)c2cccnc12`, the inhibition was 92.7% (active).
The same measure for `CC(=O)c1ccc(S(=O)(=O)NC2CC(=O)N(c3ccc4c(c3)OCCO4)C2)cc1` (configuration not stated): -3.34%.
The same measure for `O=C(NC1CCc2ccccc21)C12CN(Cc3ccccc3)CC1C(c1cccc([N+](=O)[O-])c1)=NO2` (configuration not stated): 6.88%; for `C=CCSc1nc2c(c(=O)[nH]1)C(C(C)C)C(C#N)=C(N)O2` (configuration not stated): -7.54%; for `CC(C)NC(=O)C(=O)NCCN1CCN(S(=O)(=O)c2ccc(Cl)cc2)CC1`: -1.75%.
Take `CCc1cccc2c3c([nH]c12)C(CC)(CC(=O)O)OCC3` (configuration not stated): the inhibition was -4.38%.
In the case of `Nc1ccc(N=Nc2ccccc2Cl)c(N)n1` it was -22.2%; in that of `CC(=O)c1ccc(NC(=O)C(C)OC(=O)c2ccc(NS(=O)(=O)c3ccc4[nH]c(=O)[nH]c4c3)cc2)cc1` (configuration not stated), 7.04%; in that of `COc1cccc(OCc2cc(C(=O)N3CCN(C(=O)c4ccco4)CC3)no2)c1`, -5.15%.

For the origin of these results see PubChem BioAssay AID588413 (Sanford-Burnham Center for Chemical Genomics, 2011).
